ALOX12 inh = inhibitors of human 12S-lipoxygenase ALOX12. P18054. purified 12hLO, xylenol orange hydroperoxide absorbance. Potency, µM (doses to about 108 µM), inactives show top-dose activity change, negative = inhibition, most hits filed as inhibitors. 580,000 compounds, 1.1% hits; note: % is set by controls: 0 for no effect and ±100 for the full control effect
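Purified human 12hLO at 150 nM in 25 mM Hepes, 0.01% Triton X-100, pH 7.0, preincubated 15 min at room temperature with compound. Reaction started with 40 uM arachidonic acid, 30 min at room temperature. Hydroperoxide measured by Fe-xylenol orange, 573/405 nm absorbance ratio.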
BAZ2B inh = blocks human BAZ2B. AlphaScreen BAZ2B-H3K14Ac peptide displacement. Potency, µM (doses to about 114 µM), for inactives: top-dose activity change, negative = inhibition, actives largely listed as inhibitors. 360,000 compounds, 4.4% hits. AID 504333; note: % is set by controls: 0 for no effect and ±100 for the full control effect; nearly all actives have a fitted effect of over 60% in size
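AlphaScreen displacement: compounds (up to 110uM) incubated 30 min at room temperature with a preformed 50 nM BAZ2B/50 nM biotinylated H3K14Ac peptide complex in PBS pH 7.4 with Tween-20. Donor and acceptor beads at 10 ug/mL final added, 20 min light-protected before reading.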
PLK1 PBD block = PLK1 (human) polo-box domain binding inhibition | P53350 | Plk1 PBD binding of FITC phosphopeptide, fluorescence polarization | Potency, µM, without a hit: max response, negative = inhibition, usual class: inhibitors | 360,000 compounds, 2.8% hits; note: series mostly up to about 57 µM; % is set by controls: 0 for no effect and ±100 for the full control effect; nearly all actives have a fitted effect of over 65% in size
HP1b chromo inh = blocks HP1-beta chromodomain binding to methylated histone tails; AlphaScreen HP1-beta / biotin-H3K9me3 peptide binding; 390,000 compounds, 0.56% hits; AID 540317; Potency, µM (doses to about 114 µM), for the others: at the top dose activity change, negative = inhibition, most hits filed as inhibitors; note: nearly all actives have a fitted effect of over 70% in size
Target sequence (P83916 whole entry, looked up): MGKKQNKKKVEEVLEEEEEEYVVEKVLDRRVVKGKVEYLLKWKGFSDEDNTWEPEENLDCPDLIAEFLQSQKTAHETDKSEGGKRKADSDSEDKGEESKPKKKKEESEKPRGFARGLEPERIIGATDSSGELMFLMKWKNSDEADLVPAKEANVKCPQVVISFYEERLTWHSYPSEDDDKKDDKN
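HP1-beta protein (50 nM final) preincubated 30 min at room temperature with biotinylated H3(1-18)K9me3 peptide (50 nM) in PBS pH 7.4, 0.01% Tween-20, then compound added for 30 min. AlphaScreen streptavidin donor/nickel chelate acceptor beads (10 ug/mL final), 30 min dark, luminescence read.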
G9a block = inhibitors of human histone lysine methyltransferase G9a; G9a H3K9 monomethylation, AlphaScreen, 2 h; Q96KQ7; 350,000 compounds, 8.8% hits; Potency, µM (highest dose often 102 µM), for the others: top-dose activity, negative = inhibition, usual class: inhibitors; AID 504332; note: % is set by controls: 0 for no effect and ±100 for the full control effect; nearly all actives have a fitted effect of over 75% in size
Target sequence (Q96KQ7 913-1193 limits assumed): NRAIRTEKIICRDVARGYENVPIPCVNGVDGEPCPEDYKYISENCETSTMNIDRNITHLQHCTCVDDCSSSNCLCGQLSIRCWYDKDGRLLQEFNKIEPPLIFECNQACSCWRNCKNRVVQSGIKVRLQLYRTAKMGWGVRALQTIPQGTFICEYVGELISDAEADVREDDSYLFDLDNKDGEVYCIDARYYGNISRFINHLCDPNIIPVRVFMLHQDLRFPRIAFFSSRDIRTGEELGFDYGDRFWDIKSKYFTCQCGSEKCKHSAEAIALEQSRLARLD
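Step 1: enzyme (final 20 nM) with compound, 15 min RT. Step 2: substrate peptide 500 nM and SAM 20 uM, 2 h RT. Step 3: anti-H3K9me1 antibody and AlphaScreen beads, 10 min, then plate read.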
JMJD2A Tudor inh = blocks the human JMJD2A Tudor domain. O75164. AlphaScreen JMJD2A-Tudor / H3K4me3 peptide binding. Potency, µM (highest dose often 114 µM), for inactives: top-dose activity change, negative = inhibition, usual class: inhibitors. 390,000 compounds, 4.4% hits; note: % is set by controls: 0 for no effect and ±100 for the full control effect; nearly all actives have a fitted effect of over 50% in size
An asterisk follows results filed as active; ? = inconclusive; . = no result shown; [ ] = remark or other dose. Hits are enriched below; roughly 9% of the tested compounds scored in any of these assays. Calls come from the whole dose curve; as a rule, active = well fitted curve in the direction sought with a large enough effect; inconclusive = small, poorly fitted or top-dose-only effect, or another doubt; inactive = no such curve, though single readings can be large; an effect the other way counts as inactive or inconclusive. Potency is the fitted concentration of half-maximal effect.

SMILES	ALOX12 inh	BAZ2B inh	PLK1 PBD block	HP1b chromo inh	G9a block	JMJD2A Tudor inh
Cc1cc2cc3c(cc2nc1SCc1ccc(C(=O)O)cc1)OCCO3	-15%	?	30µM*	19%	50µM*	-33%
O=C(c1cc(=O)[nH]c2ccccc12)N(Cc1nnc(-c2ccccc2Cl)o1)C1CC1	-23%	8%	1%	43%	50µM*	-7%
Cc1ccc(C(=O)NCC(=O)OCc2cc(=O)n3nc(C4CC4)sc3n2)cc1	-10%	-3%	.	29%	6%[59 µM]	-2%
Cn1c(=O)c(C(=O)COC(=O)c2cc(C(F)(F)F)nc3c(C(F)(F)F)cccc23)c(N)n(CC2CC2)c1=O	0%	-39%	.	.	50µM*	.
CC(C=CC=C(C)C=CC1=C(C)CCCC1(C)C)=CC=CC=C(C)C=CC=C(C)C=CC1=C(C)CCCC1(C)C	0%	.	.	.	.	.
CCOC(=O)N1CCN(C(=O)CSCC(=O)Nc2nc(-c3ccc4c(c3)OCO4)cs2)CC1	.	-9%	-10%	8%	?	?
COc1ccc(C2=Nn3c(nnc3-c3ccccn3)SC2)cc1	-10%	25µM*	-7%	25%	-97%	40µM*
Cc1cc(C)cc(NC2=C(N)C(=O)c3ccccc3C2=O)c1	.	?	-2%	-19%	1.6µM*	?
COc1cccc(-n2c(-c3ccc(Cl)cc3)cc3c2CC(C)(C)CC3=O)c1	-2%	8.9µM*	.	-21%	?	8.9µM*
COCCNc1nnc(SCC(=O)Nc2cc(C)on2)s1	191%	1%	-8%	49%	50%[12.7 µM]	-5%
CC(C)c1ccc(NC(=O)c2cc(S(=O)(=O)N(C)C3CCCCC3)ccc2F)cc1	-16%	0%	.	41%	6%[59 µM]	-9%
Cc1nonc1C(=O)N1CCCC(Nc2ccc(C(C)C)cc2)C1 (configuration not stated)	0%	?	-12%	29%	35µM*	-17%
COc1ccc(C)cc1NC(=O)CCS(=O)(=O)c1cc2c3c(c1)CCN3C(=O)CC2	18µM*	-16%	.	71µM*	8.9µM*	32µM*
CC1=C(CC(=O)c2ccccc2)C(=O)c2ccccc2C1=O	-23%	22µM*	-17%	?	32µM*	35µM*
Cc1c(Cl)cccc1NC(=O)CCN1C(=O)c2ccccc2Sc2ncccc21	?	-15%	.	-6%	-10%[59 µM]	-22%
CC(=O)NC(=S)Nc1sc2c(c1C#N)CCCCC2	-30%	4%	11µM*	-12%	45µM*	-24%
CCN(CCCNC(=O)COc1cc(=O)n(C)c2ccccc12)c1cccc(C)c1	-4%	50µM*	4%	-1%	35µM*	?
CCn1cc(CN2CCN(C(=O)c3ccco3)CC2)ccc1=O	95%	.	.	.	.	.
O=C(Nc1ccc2c(c1)ncn2C1CCCCC1)c1ccco1	0%	-8%	-22%	45%	32µM*	-6%[57.1 µM]
NC(=S)N/N=C\c1ccc(-c2cccc(Cl)c2Cl)o1	?	-5%	?	3%	-45%	-18%
CCOc1cc(N2CCOCC2)c(OCC)cc1NC(=O)c1oc2ccccc2c1C	-5%	.	-15%	-2%	-7%	-20%
CC(NC(=O)COC(=O)Cc1ccc(Cl)cc1)c1ccccc1 (configuration not stated)	-1%	.	-11%	33%	.	1%
CCOC(=O)N1CCN(C(=S)Nc2cccc(C)c2C)CC1	-16%	-1%	-6%	54%	10%	6%[57.1 µM]
COc1ccc(-c2noc(CSc3nnc(C)n3-c3ccc(C)cc3)n2)cc1OC	2%	-12%	.	2%	-9%[59 µM]	-20%
Cn1c(N)c(C(=O)COC(=O)CSc2ccc3ccccc3c2)c(=O)n(C)c1=O	-2%	-2%	-10%	17%	-32%[59 µM]	-13%

Assay outcomes from PubChem BioAssay.
